Test results published in the supplement of paper PMC11732987, “Enantioselective OTUD7B fragment discovery through chemoproteomics screening and high-throughput optimisation” (Communications Chemistry, 2025).

What was measured:
Assay in all cases: log2 ratio of Biotin-Ahx-Ub-VS probe labelling (fragment/DMSO); higher = less target engagement (more negative = stronger competition), active = hit call of the paper (q ≤ 0.05, log2 ratio ≤ -1)
Details in all cases: compound concentration: 200 uM; treatment time: 3 h
[1] = target: USP34 (UniProt Q70CQ2)
Procedure, shortened: (§1)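 Labelled DUBs from HEK293T lysate were NeutrAvidin-enriched, digested with LysC and trypsin, and run by diaPASEF LC-MS/MS. Before that, each 495 µg sample in Tris/CHAPS/IGEPAL buffer with protease inhibitors was treated in triplicate with fragment at 200 µM or vehicle for 3 h, then with Biotin-Ahx-Ub-VS at 0.5 µM final for 1 h. Values are average log2 ratios of fragment over vehicle by unpaired t-test, based on global-median-normalised Spectronaut label-free quantities from proteins with ≥2 unique peptides.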

[2] = target: T1, USP36 (UniProt Q9P275)
T1 sequence (whole entry): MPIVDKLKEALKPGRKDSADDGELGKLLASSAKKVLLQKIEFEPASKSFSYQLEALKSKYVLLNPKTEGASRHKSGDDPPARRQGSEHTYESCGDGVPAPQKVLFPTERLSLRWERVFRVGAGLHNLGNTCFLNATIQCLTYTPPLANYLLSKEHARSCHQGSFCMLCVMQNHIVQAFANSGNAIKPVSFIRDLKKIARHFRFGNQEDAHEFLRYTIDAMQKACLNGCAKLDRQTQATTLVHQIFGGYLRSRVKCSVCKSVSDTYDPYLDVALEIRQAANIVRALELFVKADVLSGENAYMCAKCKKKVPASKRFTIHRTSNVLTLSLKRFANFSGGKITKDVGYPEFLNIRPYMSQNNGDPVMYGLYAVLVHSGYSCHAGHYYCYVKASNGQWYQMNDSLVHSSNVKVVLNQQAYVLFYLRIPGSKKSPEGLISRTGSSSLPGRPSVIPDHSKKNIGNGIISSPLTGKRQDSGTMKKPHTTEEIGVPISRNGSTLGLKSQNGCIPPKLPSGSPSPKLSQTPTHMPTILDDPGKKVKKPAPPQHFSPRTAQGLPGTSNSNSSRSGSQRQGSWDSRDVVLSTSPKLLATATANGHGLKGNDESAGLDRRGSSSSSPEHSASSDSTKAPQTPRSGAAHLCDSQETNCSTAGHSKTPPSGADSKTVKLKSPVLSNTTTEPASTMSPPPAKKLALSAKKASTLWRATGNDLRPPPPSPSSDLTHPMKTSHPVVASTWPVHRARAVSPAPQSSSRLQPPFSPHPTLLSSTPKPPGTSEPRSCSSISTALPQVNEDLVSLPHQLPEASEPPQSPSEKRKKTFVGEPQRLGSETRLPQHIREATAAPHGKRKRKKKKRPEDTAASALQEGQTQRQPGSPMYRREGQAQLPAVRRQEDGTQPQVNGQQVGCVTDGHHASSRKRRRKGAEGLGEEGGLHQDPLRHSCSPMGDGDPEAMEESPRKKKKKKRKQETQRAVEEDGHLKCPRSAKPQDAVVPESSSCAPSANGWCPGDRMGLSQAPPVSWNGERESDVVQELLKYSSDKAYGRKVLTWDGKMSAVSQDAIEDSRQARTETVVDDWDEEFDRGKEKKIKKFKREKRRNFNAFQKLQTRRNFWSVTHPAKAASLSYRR
Procedure, shortened: as §1

[3] = target: T2, USP38 (UniProt Q8NB14)
T2 sequence (whole entry): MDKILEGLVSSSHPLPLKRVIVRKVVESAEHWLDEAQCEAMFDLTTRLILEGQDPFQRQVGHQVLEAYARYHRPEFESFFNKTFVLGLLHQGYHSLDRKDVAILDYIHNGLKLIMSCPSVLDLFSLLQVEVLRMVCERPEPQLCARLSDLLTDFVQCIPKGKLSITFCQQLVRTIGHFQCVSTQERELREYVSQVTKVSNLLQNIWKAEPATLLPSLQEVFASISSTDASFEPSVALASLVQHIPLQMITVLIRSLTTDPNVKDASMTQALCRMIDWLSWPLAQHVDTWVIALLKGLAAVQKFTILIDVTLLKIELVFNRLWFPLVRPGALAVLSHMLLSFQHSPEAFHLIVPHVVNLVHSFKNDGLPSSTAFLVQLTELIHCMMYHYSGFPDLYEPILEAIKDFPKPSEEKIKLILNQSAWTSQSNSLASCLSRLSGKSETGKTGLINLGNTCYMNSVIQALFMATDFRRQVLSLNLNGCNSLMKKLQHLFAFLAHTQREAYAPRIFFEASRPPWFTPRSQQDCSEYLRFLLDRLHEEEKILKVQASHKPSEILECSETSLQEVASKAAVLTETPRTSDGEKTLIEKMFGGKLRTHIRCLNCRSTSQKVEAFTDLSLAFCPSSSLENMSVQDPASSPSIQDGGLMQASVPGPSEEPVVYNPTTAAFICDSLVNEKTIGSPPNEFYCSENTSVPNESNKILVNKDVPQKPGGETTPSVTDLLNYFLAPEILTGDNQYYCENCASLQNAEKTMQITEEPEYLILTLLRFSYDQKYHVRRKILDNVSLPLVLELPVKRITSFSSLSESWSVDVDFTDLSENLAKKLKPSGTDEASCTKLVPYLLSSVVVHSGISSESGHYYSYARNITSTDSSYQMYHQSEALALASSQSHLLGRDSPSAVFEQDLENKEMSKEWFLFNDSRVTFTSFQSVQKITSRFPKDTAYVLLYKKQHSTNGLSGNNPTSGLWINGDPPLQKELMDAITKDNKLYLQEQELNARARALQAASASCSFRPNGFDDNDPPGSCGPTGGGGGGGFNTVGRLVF
Procedure, shortened: as §1

[4] = target: T3, USP39 (UniProt Q53GS9)
T3 sequence (whole entry): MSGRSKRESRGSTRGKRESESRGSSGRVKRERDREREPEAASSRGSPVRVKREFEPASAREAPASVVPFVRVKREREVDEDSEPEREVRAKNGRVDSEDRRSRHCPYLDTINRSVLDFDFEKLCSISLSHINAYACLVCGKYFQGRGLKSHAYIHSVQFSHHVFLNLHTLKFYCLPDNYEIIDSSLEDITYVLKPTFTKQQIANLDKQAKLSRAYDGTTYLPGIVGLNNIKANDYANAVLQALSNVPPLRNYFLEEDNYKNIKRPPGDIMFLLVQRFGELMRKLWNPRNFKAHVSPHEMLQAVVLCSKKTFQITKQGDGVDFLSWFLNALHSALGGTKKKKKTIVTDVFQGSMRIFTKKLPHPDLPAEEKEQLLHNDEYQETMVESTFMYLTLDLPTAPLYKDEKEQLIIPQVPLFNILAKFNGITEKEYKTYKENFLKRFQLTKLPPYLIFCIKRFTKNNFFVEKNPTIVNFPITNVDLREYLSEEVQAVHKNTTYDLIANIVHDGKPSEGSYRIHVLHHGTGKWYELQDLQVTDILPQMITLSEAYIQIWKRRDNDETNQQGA
Procedure, shortened: as §1

[5] = target: T4, USP4 (UniProt Q13107)
T4 sequence (whole entry): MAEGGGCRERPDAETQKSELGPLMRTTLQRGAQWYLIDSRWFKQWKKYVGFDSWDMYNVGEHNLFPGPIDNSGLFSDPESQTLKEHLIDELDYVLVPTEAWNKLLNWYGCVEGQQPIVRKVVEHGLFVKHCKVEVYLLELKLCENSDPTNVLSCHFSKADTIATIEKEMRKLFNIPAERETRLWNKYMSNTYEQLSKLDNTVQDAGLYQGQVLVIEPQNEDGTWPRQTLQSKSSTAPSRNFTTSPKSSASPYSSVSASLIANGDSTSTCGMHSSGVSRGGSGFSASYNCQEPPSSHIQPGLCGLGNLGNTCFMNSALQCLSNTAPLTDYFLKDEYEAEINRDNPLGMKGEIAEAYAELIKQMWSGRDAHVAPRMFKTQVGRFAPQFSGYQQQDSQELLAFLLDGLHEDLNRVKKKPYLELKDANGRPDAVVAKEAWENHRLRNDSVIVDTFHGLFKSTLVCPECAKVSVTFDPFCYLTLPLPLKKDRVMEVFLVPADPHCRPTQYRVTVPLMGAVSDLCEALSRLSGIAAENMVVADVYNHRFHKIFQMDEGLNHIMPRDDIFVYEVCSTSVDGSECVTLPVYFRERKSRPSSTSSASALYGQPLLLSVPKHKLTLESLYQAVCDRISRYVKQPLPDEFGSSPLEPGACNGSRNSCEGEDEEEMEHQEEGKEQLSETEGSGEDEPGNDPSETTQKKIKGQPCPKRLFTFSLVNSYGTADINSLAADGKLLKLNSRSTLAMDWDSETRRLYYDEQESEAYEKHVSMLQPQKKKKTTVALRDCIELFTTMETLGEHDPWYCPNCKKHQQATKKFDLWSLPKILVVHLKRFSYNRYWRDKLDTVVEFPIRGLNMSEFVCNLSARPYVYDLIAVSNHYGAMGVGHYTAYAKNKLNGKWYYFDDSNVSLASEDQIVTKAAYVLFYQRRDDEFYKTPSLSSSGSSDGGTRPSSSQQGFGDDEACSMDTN
Procedure, shortened: as §1

Measured: log2 ratio of Biotin-Ahx-Ub-VS probe labelling

Sequence of USP34 (Q70CQ2 whole entry, the tested form may be a part): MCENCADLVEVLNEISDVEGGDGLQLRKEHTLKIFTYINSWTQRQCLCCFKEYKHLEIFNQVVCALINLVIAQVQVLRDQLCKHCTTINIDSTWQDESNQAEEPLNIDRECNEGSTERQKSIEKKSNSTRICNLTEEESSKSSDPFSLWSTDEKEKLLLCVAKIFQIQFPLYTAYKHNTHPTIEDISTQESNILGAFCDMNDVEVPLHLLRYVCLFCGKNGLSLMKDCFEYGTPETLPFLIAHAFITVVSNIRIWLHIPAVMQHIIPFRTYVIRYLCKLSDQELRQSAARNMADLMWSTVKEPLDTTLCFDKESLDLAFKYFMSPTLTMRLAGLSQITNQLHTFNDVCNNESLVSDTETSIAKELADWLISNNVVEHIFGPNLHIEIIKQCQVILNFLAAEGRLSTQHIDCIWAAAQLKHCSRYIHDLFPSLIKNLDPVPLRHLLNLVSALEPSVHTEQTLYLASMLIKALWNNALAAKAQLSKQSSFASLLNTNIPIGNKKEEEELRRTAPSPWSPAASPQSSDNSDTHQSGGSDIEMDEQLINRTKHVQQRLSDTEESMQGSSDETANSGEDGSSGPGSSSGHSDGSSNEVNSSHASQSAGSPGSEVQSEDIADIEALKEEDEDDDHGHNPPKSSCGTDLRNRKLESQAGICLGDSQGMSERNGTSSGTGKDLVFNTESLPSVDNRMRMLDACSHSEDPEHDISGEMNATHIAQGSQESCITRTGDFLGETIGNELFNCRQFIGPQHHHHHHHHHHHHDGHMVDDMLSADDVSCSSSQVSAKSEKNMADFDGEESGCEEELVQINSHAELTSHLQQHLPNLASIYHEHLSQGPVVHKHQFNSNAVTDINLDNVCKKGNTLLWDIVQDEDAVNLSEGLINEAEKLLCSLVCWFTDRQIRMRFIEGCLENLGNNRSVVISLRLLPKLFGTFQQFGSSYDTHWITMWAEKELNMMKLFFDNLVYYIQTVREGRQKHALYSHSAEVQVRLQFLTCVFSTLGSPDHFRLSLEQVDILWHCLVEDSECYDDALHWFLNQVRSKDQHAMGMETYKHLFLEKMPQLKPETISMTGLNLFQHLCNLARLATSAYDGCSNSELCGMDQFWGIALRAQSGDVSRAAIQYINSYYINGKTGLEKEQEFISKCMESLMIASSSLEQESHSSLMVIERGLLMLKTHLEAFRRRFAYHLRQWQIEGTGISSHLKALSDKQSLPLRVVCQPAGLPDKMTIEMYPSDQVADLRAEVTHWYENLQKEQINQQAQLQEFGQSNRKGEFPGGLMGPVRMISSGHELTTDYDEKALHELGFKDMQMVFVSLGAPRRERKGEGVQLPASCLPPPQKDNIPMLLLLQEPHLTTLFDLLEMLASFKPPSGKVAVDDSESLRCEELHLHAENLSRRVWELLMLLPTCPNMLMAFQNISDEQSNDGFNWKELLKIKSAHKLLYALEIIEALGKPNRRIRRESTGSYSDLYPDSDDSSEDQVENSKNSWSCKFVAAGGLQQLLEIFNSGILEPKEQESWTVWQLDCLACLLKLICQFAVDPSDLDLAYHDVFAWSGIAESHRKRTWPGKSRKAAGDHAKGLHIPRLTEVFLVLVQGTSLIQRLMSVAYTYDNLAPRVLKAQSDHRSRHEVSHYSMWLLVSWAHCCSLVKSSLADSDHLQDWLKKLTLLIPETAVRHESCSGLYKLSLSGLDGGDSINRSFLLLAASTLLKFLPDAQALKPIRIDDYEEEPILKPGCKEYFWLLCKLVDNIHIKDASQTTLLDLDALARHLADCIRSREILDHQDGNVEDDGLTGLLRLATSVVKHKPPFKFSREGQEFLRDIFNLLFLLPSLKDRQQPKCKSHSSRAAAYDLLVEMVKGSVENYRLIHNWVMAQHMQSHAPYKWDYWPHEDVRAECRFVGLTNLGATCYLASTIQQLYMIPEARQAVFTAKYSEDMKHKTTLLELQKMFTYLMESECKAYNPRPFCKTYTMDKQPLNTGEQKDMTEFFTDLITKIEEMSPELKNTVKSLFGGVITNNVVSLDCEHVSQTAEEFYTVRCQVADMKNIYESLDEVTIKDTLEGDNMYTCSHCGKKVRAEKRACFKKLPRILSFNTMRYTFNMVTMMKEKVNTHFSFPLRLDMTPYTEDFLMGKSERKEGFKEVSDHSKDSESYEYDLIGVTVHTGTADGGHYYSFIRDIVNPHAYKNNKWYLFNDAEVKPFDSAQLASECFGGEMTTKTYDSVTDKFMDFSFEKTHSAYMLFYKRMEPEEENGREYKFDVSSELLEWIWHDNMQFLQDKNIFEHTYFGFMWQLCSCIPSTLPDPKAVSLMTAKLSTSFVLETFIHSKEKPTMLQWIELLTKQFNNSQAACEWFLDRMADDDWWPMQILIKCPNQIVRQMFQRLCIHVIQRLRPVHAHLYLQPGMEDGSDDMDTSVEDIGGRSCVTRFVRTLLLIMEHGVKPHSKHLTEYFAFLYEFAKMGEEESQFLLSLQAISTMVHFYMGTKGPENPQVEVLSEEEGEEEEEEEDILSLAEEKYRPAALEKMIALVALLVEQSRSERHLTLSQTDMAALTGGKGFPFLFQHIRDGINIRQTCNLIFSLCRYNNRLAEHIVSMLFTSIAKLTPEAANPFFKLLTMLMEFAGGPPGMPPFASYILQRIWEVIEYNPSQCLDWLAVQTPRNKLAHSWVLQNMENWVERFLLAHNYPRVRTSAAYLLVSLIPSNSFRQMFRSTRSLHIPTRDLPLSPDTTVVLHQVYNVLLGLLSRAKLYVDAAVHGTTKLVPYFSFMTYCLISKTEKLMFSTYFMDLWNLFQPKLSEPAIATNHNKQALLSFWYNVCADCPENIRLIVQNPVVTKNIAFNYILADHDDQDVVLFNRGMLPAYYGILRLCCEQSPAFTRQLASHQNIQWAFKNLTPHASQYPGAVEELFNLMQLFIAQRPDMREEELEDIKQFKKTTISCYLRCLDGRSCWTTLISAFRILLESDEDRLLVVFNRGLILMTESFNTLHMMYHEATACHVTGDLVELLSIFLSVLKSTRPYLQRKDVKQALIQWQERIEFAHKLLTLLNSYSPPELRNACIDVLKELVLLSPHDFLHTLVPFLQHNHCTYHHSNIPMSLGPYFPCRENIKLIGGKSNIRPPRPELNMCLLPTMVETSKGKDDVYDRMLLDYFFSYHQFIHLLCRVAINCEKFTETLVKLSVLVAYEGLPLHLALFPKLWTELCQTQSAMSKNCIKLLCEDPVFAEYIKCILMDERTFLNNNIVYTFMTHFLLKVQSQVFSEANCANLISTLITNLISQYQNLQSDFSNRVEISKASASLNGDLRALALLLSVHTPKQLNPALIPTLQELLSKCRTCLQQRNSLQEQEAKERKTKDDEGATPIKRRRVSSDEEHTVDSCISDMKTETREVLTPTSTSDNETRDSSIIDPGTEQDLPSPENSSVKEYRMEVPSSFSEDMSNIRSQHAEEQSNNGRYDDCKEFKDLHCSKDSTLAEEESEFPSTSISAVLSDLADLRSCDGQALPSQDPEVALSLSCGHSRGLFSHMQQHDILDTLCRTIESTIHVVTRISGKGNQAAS

O=C(CCl)N1CCc2sccc2C1
inactive: [1] -0.165 | [2] -0.212 | [3] -0.305 | [4] 0.0206 | [5] -0.861
